Only some compounds are listed: those with a hit (about 1.4% of all), similar ones and a draw of the others.
Mtb MbtI inh – MbtI salicylate synthase inhibition; P9WFX0; purified MbtI enzyme, fluorescence intensity read-out; inhibition, % (no concentration beside the values); 100,000 tested, 0.89% active; in the data active means inhibition mostly above about 56%, no sharp cut-off; inactive means mostly below about 77%
MenB inh – inhibitors of Mycobacterium tuberculosis MenB enzyme. 100,000 tested, 0.43% active. P9WNP5. AID 540299. inhibition, % (no concentration beside the values). MenB enzyme assay, absorbance read-out; in the data active means inhibition above about 21%, passing the limit was not always enough
Polio RdRp inh – inhibitors of poliovirus RNA polymerase binding and polymerization | poliovirus polymerase elongation, fluorescence polarization; active compounds read low | P03300 | AID 588519 | 150,000 tested, 0.66% active | % elongation, % (compound at 16.7 µg/mL); in the data active means % elongation below about 90%
Target sequence (P03300 1749-2209 limits assumed): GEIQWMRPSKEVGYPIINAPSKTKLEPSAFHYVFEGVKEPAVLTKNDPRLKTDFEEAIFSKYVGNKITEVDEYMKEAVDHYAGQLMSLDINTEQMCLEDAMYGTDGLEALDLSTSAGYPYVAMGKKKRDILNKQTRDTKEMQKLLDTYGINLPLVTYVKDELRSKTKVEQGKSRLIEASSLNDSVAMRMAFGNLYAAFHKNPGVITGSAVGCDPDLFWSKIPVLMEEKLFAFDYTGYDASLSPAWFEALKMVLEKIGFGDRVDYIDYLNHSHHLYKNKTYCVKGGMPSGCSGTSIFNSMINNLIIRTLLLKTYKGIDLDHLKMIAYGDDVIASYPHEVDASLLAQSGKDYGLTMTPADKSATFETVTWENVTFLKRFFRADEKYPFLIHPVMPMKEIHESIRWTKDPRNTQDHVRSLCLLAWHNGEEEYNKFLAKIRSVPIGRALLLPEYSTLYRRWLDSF
Large screens that a line does not name were inactive.

CCNS(=O)(=O)c1csc(C(N)=O)c1	none
Cc1cc(NC(=O)CN2CC(C)CC(C)C2)nc2c1c(=O)oc1ccccc12 (stereo not drawn)	none
CCN1C(=O)C2C=CC=CC2NC1=S (stereo not drawn)	none
Cc1[nH]n(-c2ccccc2)c(=O)c1C(=O)Nc1ccc(Cl)cc1	none
Cc1[nH]c(=S)[nH]c(=O)c1Cc1ccccc1	none
Cc1cccc(N2C(=O)CC(Sc3ncn[nH]3)C2=O)c1 (stereo not drawn)	Mtb MbtI inh 99
Cc1nc(C(F)(F)F)ccc1C(=O)NCC(O)c1ccccc1 (stereo not drawn)	Polio RdRp inh 88.0
CC1(C)CC(=O)C2=C(C1)Nc1[nH]c(=S)[nH]c(=O)c1C2c1ccc(O)cc1 (stereo not drawn)	none
COc1ccc(S(=O)(=O)N2CCC(NC(=O)c3ccccc3)CC2)cc1	MenB inh 33
Cc1ccc(-c2c(CN3CCN(c4cccc(C)c4C)CC3)csc2C)cc1	none (no result: Mtb MbtI inh, MenB inh)
CCCc1nc(=S)[nH][nH]1	none
CC1=NN(c2ccccc2)C(=O)C1(O)C1C(=O)c2ccccc2C1=O (stereo not drawn)	Polio RdRp inh 29.0
O=C1CC(c2ccccc2)C(=O)N1 (stereo not drawn)	none
COc1ccc(C(=O)NCC23C=CC(O2)C2C(=O)N(c4ccccc4C)C(=O)C23)cc1 (stereo not drawn)	Mtb MbtI inh 65

From PubChem
